Assay results: PubChem BioAssay (NCI)
Where “and” joins values, the source holds several entries; their conditions need not be identical. Identical values can stand only once. Compounds without any hit were thinned out: in the full panel of roughly 83,000, 20% have a hit.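 Plates (96-well) were seeded with cells, treated with compound at one concentration, and incubated for 48 hours before percent growth was determined.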 Values without a mark were called inactive. Calls of active or inactive are those of the source. How the source made its calls: active means growth percent below 10; inactive means the rest.

test system: EKVX NSCLC; test: NCI-60 one-dose screen, 48 h (100 = growth as untreated, 0 = no growth, -100 = all killed); settings: 10 µM unless noted

SMILES | growth
CCc1cccc2c3c(sc12)C(c1ccc(F)cc1)C(C#N)=C(/N=C/c1ccc(Cl)cc1)O3 (stereo not given) | 47.8%
Cc1ccc2c(n1)C(=O)C(Cl)=C(Nc1ccc(C(=O)OC(C)(C)C)cc1)C2=O | 76.5% [9.25 µM]
Clc1ccc2[nH]cc(-c3cncn3CCc3ccc4c(c3)OCO4)c2c1 | 48%
CCCCCCCCCC(=O)NC(C)(C)C(=O)N1CCC[C@H]1C(=O)N[C@@H](CC(C)C)C(=O)N[C@@](C)(CC)C(=O)N[C@@H](CCC(N)=O)C(=O)N[C@H](CCC(N)=O)C(=O)NC(C)(C)C(=O)NC(C)(C)C(=O)N[C@@H](CCC(N)=O)C(=O)N[C@H](CC(C)C)C(=O)N[C@H](CO)CC(C)C | -87.8% (active) and -64.6% (active)
C=C1CCc2nc(SCC(=O)O)ccc2N1 | 101%
CC[C@]12C=CCN3CC[C@@]4(c5ccc(OC)cc5N(C)[C@H]4[C@@](O)(C(=O)OC)[C@@H]1OC(=O)CCN1CCc4ccccc4C1)[C@@H]32 | 88.6%
CCOC(=O)c1cccnc1Nc1ccc(NC(=O)Nc2ccc(Cl)c(C(F)(F)F)c2)cc1 | 40.6%
Cc1ccc(S(=O)(=O)NCCCNc2nccc(-c3[nH]c(-c4ccccc4)nc3-c3ccc(F)c(O)c3)n2)cc1 | 94.9%
O=C(CSc1nnc(-c2ccc(Cl)cc2)n1-c1ccccc1)Nc1ccc(Cl)cc1 | 49.7%
Cc1ccc2c(n1)C(=O)C(Cl)=C(Nc1ccc(C(F)(F)F)cc1)C2=O | 77.2%
CC(=O)C1=C(C)NC(NNc2ccccc2)=NC1c1ccc([N+](=O)[O-])cc1 (stereo not given) | 80%
NC(N)=NS(=O)(=O)c1ccc(N=Nc2c(N)nn(-c3ccc([N+](=O)[O-])cc3[N+](=O)[O-])c2N)cc1 | 99%
NCCNC(=O)c1cccc(COc2ccccc2NC(=O)c2cc(Br)c(Br)[nH]2)c1 | 89.9%
COC(=O)CCCNCCCn1ccc2cc(NCc3cccc(-c4ccccc4)c3C)ccc21 | 73.6%
O=C(CCCCCCN1CC(=O)N2[C@@H](c3ccccc3Br)c3[nH]c4ccccc4c3C[C@H]2C1=O)NO | 62.5%
CCCCOc1ccc(S(=O)(=O)N2CCN(c3nc(C)cc(N4CCOCC4)n3)CC2)cc1 | 39.9%
NS(=O)(=O)c1ccc(CCn2c(-c3ccc(C(=O)O)cc3)nc(-c3ccccc3)c2-c2ccccc2)cc1 | 100%
N#C/C(=N\Nc1ccc(F)cc1)C(=O)Nc1cc(-c2ccccc2)nn1-c1ccccc1 | 5.52% (active)
Cn1c2nc3ccccc3c-2cc2ccccc21 | 42.5%
NS(=O)(=O)c1nnc(/N=C/c2c(O)[nH]c3ccccc23)s1 | 84.2%

SMILES | growth
NC(=O)c1c(NC(=O)c2ccc(C(F)(F)F)cc2)sc2c1CCC(=O)C2 | 24.8%
O=C(N/N=C\c1ccc([N+](=O)[O-])cc1)c1ccc2nc(-c3ccc(Br)cc3)[nH]c2c1 | 45.4%
C#CCN(C)CCCOc1ccc(NC(=O)CCCCCCC(=O)NO)cc1Cl | 51.5%
Fc1cc(F)cc(NNC(=S)c2ccccc2)c1 | 39.7%
Fc1ccc(-c2cn3c(-c4c[nH]c5ccc(Br)cc45)csc3n2)cc1 | 64.9%
CC[C@]12C=CCN3CC[C@]4(C(=C(C(=O)OC)C1)Nc1cc5c(cc14)[C@@H]1[C@H](O5)[C@@H](O)[C@@]4(CC)CC(C(=O)OC)=C5Nc6cc(O)ccc6[C@@]56CCN1C46)C32 (stereo not given in full) | 16.3%
Cc1cc(C)cc(NC2=C(Cl)C(=O)c3nc(C)ccc3C2=O)c1 | 55.1%
COc1ccc2c(c1)c(-c1nn3cc(-c4ccncc4)nc3s1)cn2C | 77.6%
COC(=O)N1CCN(CCNCc2ccc(NC(=O)c3ccc(C)c(C#Cc4cnc5cccnn45)c3)cc2C(F)(F)F)CC1 | 48.9%
CC(C)(O)c1cncc(-c2ccc3ncc(C#N)c(N4CCc5cc(F)c(Cl)cc54)c3c2)c1 | -10.5% (active)
O=C(/C=C/c1ccc(F)cc1)Nc1cccc2cccnc12 | 91.4%
C#CCN(C)CCCOc1ccc(NCc2ccc(C(=O)NO)cc2)cc1Cl | 35.5%
COCCOc1ccc2ncc(C#Cc3cncc(C(=O)Nc4ccc(CN5CCN(C)CC5)c(C(F)(F)F)c4)c3)n2n1 | 33.6%
CC(C)NC(=O)c1cc(-c2ccc(NC(=O)Nc3ccc(F)cc3)cc2)nc2cccnc12 | 102%
O=C1c2ccccc2C23C(=C(c4cncnc4)c4ccccc42)CCCN13 (stereo not given) | 100%
N#Cc1cccc(-c2cc(-c3ccc4c(c3)OCCO4)[nH]n2)c1 | 63.3%
CCC(=C(c1ccc(OCCN(C)C)cc1)c1ccc(OCCN(C)C)cc1)c1ccc(Cl)cc1 | 7.78% (active)
COc1ccccc1/C=C1\Oc2ccc(O)c(O)c2C1=O | 78.5%
CN1CCN(c2ccc(Nc3nc(NCCCNS(=O)(=O)c4ccccc4)c4sccc4n3)cc2)CC1 | 97.6%
Nc1nc(=O)n([C@H]2C[C@H](O)[C@@H](CO)O2)cc1C=O | 112%
